In the supplement of paper PMC12067926 one finds relative growth data, which are given here for 14 molecules.

Experiment in all cases: relative growth (AUC of 72 h growth curve relative to DMSO control, dAUC) (ratio); higher = more growth (less inhibition), active = hit call of the paper
Common to all, as to settings: 20 µM

The subject of one assay is Community 7. In outline:
(§1)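 Relative growth (dAUC) is the spline-integrated area under the growth curve divided by the mean of the DMSO-only control wells. Cultures were isolates from Icelandic stream sediments and Silwood Park soil, plus whole sediment communities, grown to carrying capacity in Luria–Bertani medium and diluted 1:100 into 96-well plates containing each chemical at 20 µM (1% DMSO). A600 was read hourly for 72 h on a plate reader, with brief shaking before each read, and values were averaged over three biological replicates.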

The next assay concerns Community 8. The method, boiled down: as §1
The test system of a further assay is Community 9. In outline:
as §1

The subject of assay [1] is Flavobacterium 1 (Flavobacterium glaciei). In outline:
as §1

Assay [2] concerns Flavobacterium 2 (Flavobacterium succinicans). The method, boiled down:
as §1

In assay [3] the test system is Hymenobacter 1 (Hymenobacter glaciei). The method, boiled down: as §1
Assay [4] concerns Microbacterium 1 (Microbacterium arborescens). In outline:
as §1

In assay [5] the test system is Neobacillus 1 (Neobacillus soli). The method, boiled down:
as §1

The test system of assay [6] is Oryzobacter 1 (Oryzobacter terrae). The method, boiled down:
as §1

Assay [7] has as its system Paenibacillus 1 (Paenibacillus castaneae). The method, boiled down: as §1

Values without a mark were called inactive.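 How the source made its calls: active = growth AUC significantly below the DMSO wells by Dunnett test; inactive = the rest.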

With `CC(C)(C)[C@@H](O)[C@H](Oc1ccc(Cl)cc1)n1cncn1`, the relative growth with Community 7 was 0.988; with Community 8, 1.02; in the assay with Community 9, 1.09; in assay [1], 1.01; in [2] it was 1.02; in [3], 1.05. For the same molecule, the relative growth in assay [4] was 0.963; in assay [5], 1.04; in assay [6] it was 1.02; in assay [7], 1.12.

In the case of `CC1(C)[C@H](/C=C(\Cl)C(F)(F)F)[C@@H]1C(=O)OC(C#N)c1cccc(Oc2ccccc2)c1` (stereo not given in full), the relative growth in the assay with Community 7 was 1.19; in the assay on Community 8, 1.09; in the assay with Community 9, 0.956; in [1] it was 0.836; in [2], 0.995; in assay [3] it was 1.06. Moreover, the relative growth is 0.995 in assay [4], 0.958 in assay [5], 1.11 in assay [6] and 0.889 in [7].

`COc1cccc(C(=O)NN(C(=O)c2cc(C)cc(C)c2)C(C)(C)C)c1C`: the relative growth is 1.12 in the assay with Community 7; 1.03 in the assay on Community 8; 0.893 with Community 9; 0.818 in assay [1]; 0.92 in assay [2]; 0.923 in assay [3]. In addition, the relative growth was 0.977 in assay [4], 0.914 in assay [5], 1.06 in assay [6] and 0.926 in assay [7].

As for `Cc1ccc(/N=C/N(C)/C=N/c2ccc(C)cc2C)c(C)c1`, the relative growth in the assay with Community 7 is 1.16; with Community 8, 1.05; with Community 9, 0.961; in assay [1], 1.02; in [2] it was 1; in [3] it was 1.04. Also, the relative growth was 1.05 in assay [4], 0.964 in assay [5], 1.03 in [6] and 0.969 in [7].

With `CCOC(=O)OC1=C(c2cc(C)ccc2C)C(=O)N[C@]12CC[C@@H](OC)CC2`, the relative growth in the assay with Community 7 was 1.03; with Community 8, 0.995; in the assay on Community 9, 1.03; in assay [1], 1.08; in [2] it was 1.05; in assay [3], 0.987. Besides, the relative growth in assay [4] is 1.01; in assay [5] it was 1.09; in [6] it was 1.05; in [7], 1.01.

For the molecule `CC[C@H](C)[C@H]1O[C@]2(C=C[C@@H]1C)C[C@@H]1C[C@@H](C/C=C(\C)[C@@H](O[C@H]3C[C@H](OC)[C@@H](O[C@H]4C[C@H](OC)[C@@H](O)[C@H](C)O4)[C@H](C)O3)[C@@H](C)/C=C/C=C3\CO[C@@H]4[C@H](O)C(C)=C[C@@H](C(=O)O1)[C@]34O)O2.CO[C@H]1C[C@H](O[C@H]2[C@H](C)O[C@@H](O[C@@H]3/C(C)=C/C[C@@H]4C[C@@H](C[C@]5(C=C[C@H](C)[C@@H](C(C)C)O5)O4)OC(=O)[C@@H]4C=C(C)[C@@H](O)[C@H]5OC/C(=C\C=C\[C@@H]3C)[C@]54O)C[C@@H]2OC)O[C@@H](C)[C@@H]1O`, the relative growth in the assay on Community 7 was 1.17; in the assay with Community 8, 0.963; with Community 9 it was 0.624 (active); in assay [1], 0.139 (active); in assay [2] it was 0.975; in [3] it was 0.9. In addition, the relative growth in [4] was 0.963; in assay [5], 0.893; in assay [6], 0.286 (active); in assay [7], 0.317 (active).

In the case of `CCCCOC(=O)[C@H](C)Oc1ccc(Oc2ccc(C#N)cc2F)cc1`, the relative growth was 1.07 in the assay with Community 7; 0.995 in the assay with Community 8; 1.06 in the assay with Community 9; 1.13 in [1]; 0.955 in assay [2]; 1.03 in assay [3]. Further, the relative growth was 1.04 in assay [4], 1.03 in assay [5], 1.06 in assay [6] and 1.1 in assay [7].

On to `CC[C@H](C)C1O[C@]2(C=C[C@@H]1C)C[C@@H]1C[C@@H](C/C=C(\C)[C@@H](O[C@H]3C[C@H](OC)[C@@H](O[C@H]4C[C@H](OC)[C@H](NC)[C@H](C)O4)[C@H](C)O3)[C@@H](C)/C=C/C=C3\CO[C@@H]4[C@H](O)C(C)=C[C@@H](C(=O)O1)[C@]34O)O2` (stereo not given in full), for which the relative growth with Community 7 is 0.976; in the assay on Community 8, 0.952; with Community 9 it was 0.404 (active); in [1] it was 0.0154 (active); in assay [2], 0.832; in assay [3] it was 0.356 (active). Also, the relative growth was 1.04 in [4], 0.894 in assay [5], 0.00218 (active) in [6] and 0.0061 (active) in assay [7].

Regarding `CC1(C)C(C=C(Cl)Cl)C1C(=O)OC(C#N)c1cccc(Oc2ccccc2)c1` (stereo not given), the relative growth in the assay on Community 7 is 0.963; in the assay on Community 8 it was 1.08; in the assay with Community 9, 1.12; in assay [1] it was 0.979; in [2], 1.05; in [3], 1.08. Further, the relative growth is 1.03 in assay [4], 1.02 in assay [5], 1.07 in assay [6] and 1 in assay [7].

With `CNC(=O)Oc1cccc(/N=C/N(C)C)c1`, the relative growth is 1.15 with Community 7; 1.03 with Community 8; 1.07 in the assay with Community 9; 0.984 in assay [1]; 0.99 in [2]; 0.815 in [3]. In addition, the relative growth is 1.02 in assay [4], 0.97 in assay [5], 1.05 in assay [6] and 0.96 in assay [7].

For the molecule `CC1(C)C(C=C(Cl)Cl)C1C(=O)OCc1cccc(Oc2ccccc2)c1` (stereo not given), the relative growth in the assay with Community 7 was 1.08; in the assay on Community 8, 0.975; in the assay on Community 9, 0.932; in assay [1], 0.977; in assay [2] it was 0.958; in assay [3], 0.989. The relative growth in assay [4] was 0.987; in assay [5], 1.05; in assay [6] it was 1.14; in assay [7], 0.894.

For `CCOP(=S)(OCC)Oc1nc(Cl)c(Cl)cc1Cl`, the relative growth is 0.998 with Community 7; 1.02 with Community 8; 1.06 with Community 9; 1.05 in [1]; 0.996 in assay [2]; 1.07 in assay [3]. Further, the relative growth in assay [4] is 0.991; in assay [5], 1.07; in assay [6], 1.04; in assay [7] it was 1.04.

As for `C#CCN1C(=O)COc2cc(F)c(N3C(=O)C4=C(CCCC4)C3=O)cc21`, the relative growth in the assay with Community 7 was 1.07; with Community 8 it was 1.01; with Community 9, 0.923; in assay [1], 0.957; in assay [2], 0.977; in assay [3], 1.06. In addition, the relative growth in assay [4] was 1.04; in assay [5] it was 1.01; in assay [6], 1.04; in assay [7], 0.935.

Turning to `CC(COc1ccc(Oc2ccccc2)cc1)Oc1ccccn1` (stereo not given), the relative growth with Community 7 is 1.05; in the assay on Community 8, 1.06; in the assay on Community 9 it was 1.04; in [1] it was 0.975; in [2], 1.02; in [3] it was 1.07. Also, the relative growth in [4] was 1.05; in assay [5], 1.09; in assay [6], 1.11; in assay [7], 1.05.
